Measured values taken from PubChem BioAssay (NCI).
About 83,000 compounds went through this panel and 20% of them were active in at least one assay; those are over-represented in the sample as a whole.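 Plates (96-well) were seeded with cells, treated with compound at one concentration, and incubated for 48 hours before percent growth was determined.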 Values without a mark were called inactive. The calls were made as follows: active = growth percent below 10; inactive = the rest.

tested on: HL-60(TB) leukemia; assay: NCI-60 one-dose screen, 48 h (100 = growth as untreated, 0 = no growth, -100 = all killed); details: 10 µM unless noted

Row | SMILES | growth
1 | CC(=O)OCCCCN1C=C/C(=C\C(=O)n2ccc3ccccc32)c2ccccc21 | 98.6%
2 | C=CCOc1cccc(/C=C2\SC(=S)N(C3CC(=O)N(c4ccc(Br)cc4)C3=O)C2=O)c1 (centres undefined) | 108%
3 | O=C1/C(=C/C=C/c2ccco2)SC(=S)N1C1CCCCC1 | 69.4%
4 | COc1ccc(C(=NNS(=O)(=O)c2ccc(C)cc2)c2ccccc2)cc1OC | 96.9%
